Reference: the supplement of paper PMC6555819

What was measured:
Test in all cases: PBM binding z-score (relative to random genomic background probes); higher = stronger binding; sequences stand for … in GC…GCGATTGACAGCGTAGAATGAAGG
[1] = system: FXR:RXRa (NR concentration 270 nM, RXRa partner concentration 90 nM)
Method in brief: (§1)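 The probes on custom Agilent 4×180K protein-binding microarrays were double-stranded, with 34-nt variable regions bearing direct-repeat seeds, single-nucleotide variants, half-site ablations and random human genomic background sequences. Incubation lasted 1 h with ligand-free nuclear receptor dimers in PBS pH 7.4, 2% milk, 0.02% Triton X-100, 1 mM DTT, 0.2 mg/mL BSA and 0.4 mg/ml salmon testes DNA. Antibodies against each partner (one per run) detected bound dimers, and fluorescence scans were regression-normalized. Binding z-scores take the random background probes as reference.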

[2] = system: LXRa:RXRa (NR concentration 270 nM, RXRa partner concentration 90 nM)
Method in brief: as §1

[3] = system: LXRa homodimer (NR concentration 270 nM)
Method in brief: as §1

[4] = system: LXRb:RXRa (NR concentration 270 nM, RXRa partner concentration 90 nM)
Method in brief: as §1

[5] = system: LXRb homodimer (NR concentration 270 nM)
Method in brief: as §1

[6] = system: PPARa:RXRa (NR concentration 270 nM, RXRa partner concentration 90 nM)
Method in brief: as §1

[7] = system: PPARg:RXRa (NR concentration 180 nM, RXRa partner concentration 90 nM)
Method in brief: as §1

[8] = system: PPARg:RXRa 270nM:90nM, anti-RXR (NR concentration 270 nM, RXRa partner concentration 90 nM)
Method in brief: as §1

[9] = system: PPARg:RXRa 30nM:10nM, anti-RXR (NR concentration 30 nM, RXRa partner concentration 10 nM)
Method in brief: as §1

[10] = system: PPARg:RXRa 90nM:30nM, anti-RXR (NR concentration 90 nM, RXRa partner concentration 30 nM)
Method in brief: as §1

Sequence	PBM binding z-score [1]	PBM binding z-score [2]	PBM binding z-score [3]	PBM binding z-score [4]	PBM binding z-score [5]	PBM binding z-score [6]	PBM binding z-score [7]	PBM binding z-score [8]	PBM binding z-score [9]	PBM binding z-score [10]
TTACCAAGGTGAGCCGAGGTCGTTGATCCAACTC	2.53	1.33	-0.48	1.11	-1.11	2.19	0.623	1.32	-0.155	0.541
CATATTAGTTGACCATAAGGGCAACCGAAGCTCG	1.05	0.784	0.591	0.601	0.928	0.55	0.779	0.866	0.713	0.78
GCGACTGGGGCAACAGCAGGTTACCATAACTTAA	0.03	1.28	-0.408	0.734	-0.94	1.25	1.43	1.47	-0.0459	0.485
TCATATAGGTAGACAGGTGAAAGTCCGTAAGTTA	0.952	1.11	0.173	0.898	-0.226	1.32	0.974	2.5	3.79	3.27
CCCATTAGTTGACCATAAGGGCAACCGAAGCTCG	1.1	0.851	0.582	0.755	0.614	0.65	0.359	0.482	-0.068	0.346
TCTTCTAGATCAGCAGGTTAAGAAAGCTGGCCAA	0.108	0.0628	-0.37	0.225	0.0387	0.759	-0.499	1.53	2.84	2.08
TCTGCTAGGTCAGTTGGTCAGTTAACGAGCTGCC	0.865	0.257	-0.414	0.323	0.405	1.37	0.334	1.33	0.985	1.08
TCTTGTAGATCAAAGGTAAAGAAAGCCGAAGCCT	0.667	0.672	-0.3	0.446	-0.436	3.14	5.41	6.12	6.21	6.93
TCTTGTAGATCAAGCAGGTTAAGATAGCCTGAGT	0.371	0.507	-0.257	0.188	-0.36	0.829	-0.193	1.27	2.75	2.18
AGAACGAGGGCAACGAGTTGATAGCACGGGTGGC	0.357	0.068	-0.499	-0.258	-0.674	1.59	1.67	1.29	0.0508	0.609
GCTAGGAGGCCATTTGGGTCACTCAATGACGGGC	0.677	0.0368	-0.495	0.118	-0.985	1.73	0.825	0.402	-0.518	0.187
TGTCAAAGTTCAAAGGAAACGTAAGTATCCACAC	6.34	5.91	3.73	3.56	1.37	4.94	7.64	7.15	4.84	6.6
GCGACTGGAGCAAAGCAGGTTACCATAAGGTTGG	-0.343	-0.594	-0.842	-0.498	-1.26	0.27	0.477	-0.112	-0.43	-0.311
CCGACCGGGGCAAAGGTTACCATACTCAGTACGA	2.32	2.1	0.433	2.47	-1.02	4.89	8.71	7.68	6.28	7.92
ACTATTAGTTGAGACGTGGGCAACCGATAGGTTG	-0.344	-0.403	-0.444	-0.738	0.00492	-1.07	0.429	-0.3	-0.0556	-0.44
ACTTACGGGTCAACGAGGTTACAGCACGCGTATA	7.13	5.03	0.828	4.72	0.537	6	5.8	5.86	2.49	4.5
TCTGCTAGGTTAGTTGGTCAGCTAACGAGCTGCC	-0.522	-0.402	-0.882	-0.708	-0.0822	0.052	-0.648	0.707	0.944	0.973
CCAGACAGGTGAAAAGGTAACTCAGCCTCGATTA	0.33	0.666	-0.0851	0.744	-0.438	2.09	1.27	2.24	0.682	1.77
GCTCCTAGGTCAACTGATGGTCAGCTAAAGCTCG	4.73	3.62	0.561	3.01	0.879	4.1	2.53	3.46	1.21	2.51
TCATATACGTAAATGCTAGGTGAAAGTCCGATCT	0.742	0.449	0.327	0.861	0.278	0.771	0.633	2.14	3.51	2.66
TCTGCTAGGTCAGCTGGTCAGCTAACGAGCTGCC	1.35	0.826	-1.11	0.287	-0.343	1.95	0.828	1.78	1.12	1.23
GATACAGGGTCAGCTAGAGGCCAGTGTATGGAAA	4.14	2.46	-0.408	2.42	-0.768	4.11	3.25	3	1.16	1.86
GCTGGCAGGCCATTTGGGTCACTCAATGACGGGC	0.108	0.0335	-0.419	-0.156	-0.843	1.3	0.526	0.786	-0.361	0.136
CAAGCTAGGTCACCGGAAGGTCAAAGTCCGCATG	6.4	6.14	4.88	5.32	0.898	5.38	5.86	5.76	2.96	4.67
GCTGCTAGGTCAACTTATGGTCAGCTAAAGCTCG	4.49	2.98	0.539	2.52	0.4	3.87	2.95	3.14	0.913	2.31

Sequence	PBM binding z-score [1]	PBM binding z-score [2]	PBM binding z-score [3]	PBM binding z-score [4]	PBM binding z-score [5]	PBM binding z-score [6]	PBM binding z-score [7]	PBM binding z-score [8]	PBM binding z-score [9]	PBM binding z-score [10]
AGTCAAAGTTCATCTAGGTAACGCAAGATATGCT	6.85	5.91	4.93	3.61	1.83	4.83	6.39	6.35	3.58	5.58
TCTCGGAGGACACGAAGGTCAGAGGTTTCCAGAG	1.53	1.38	0.357	1.1	-0.91	2.12	0.856	2.22	2.35	2.2
CGAAGTAGGTCATCCAGGACAGTGAATACATTGA	4.86	3.19	1.2	2.64	0.447	5.16	8.31	7.05	4.99	6.9
CCTACTGGGACAAGGTCATTGATCAGTCAAAGCA	3.62	3.43	1.26	3.06	0.0323	4.22	4.54	4.7	1.99	3.78
ATCGAAAGGTCGAACGTGAGTATACCCACCCGAA	4.36	3.99	0.856	3.32	1.01	4.39	2.81	2.76	1.14	2.12
AGAATGAGGTTAAGATCCGGGAAACAGAATACAT	2.5	1.75	-0.0766	1.58	-0.277	3.26	2.03	1.97	0.812	1.72
CTTCGGAGGACAACAGGAGGTCAGAGCTGCCAGA	1.34	2.65	2.21	1.45	-0.45	2.23	0.516	0.602	-0.765	0.051
TAGCCTAGGTCATTCAGGGGCCAGTTTAGAAAGC	4.19	3.81	1	3.32	0.887	3.8	1.98	2.15	0.497	1.59
CCTTACGGGTCACTGACAGGTTATGGCATTTGGA	5.56	4.1	0.253	3.08	-0.323	5.03	4.2	4.62	1.67	3.02
TCTTCTAGGTCAGTTGGTCAGCTAACGAGCTGCC	2.21	1.87	0.567	1.71	3.5	2.99	3.77	4.43	4.38	4.54
GATAGAGGGTCAGCTAGAGGCCAGAGTATGGAAA	3.79	2.41	-0.113	2.02	-0.604	3.92	2.36	2.57	0.476	1.54
CGTCAAAGTTGAAGGTAACGTAACAGAAAGCAGC	-0.11	-0.00279	-0.157	0.207	-0.458	1.02	0.813	1.01	0.188	0.76
CAAACTAGGTCAAGATGTCAAAGTCCGCTTCCCG	3.9	3.18	0.475	2.4	0.306	4.98	8.33	7.27	4.86	7.04
TCAGACAGGTGAAGGTAACGCAGGTACGCAGTCG	0.226	0.481	-0.607	0.397	-0.402	1.16	0.779	1.98	3.58	2.71
ATTTACGGGTCAACGAGGTTATAGCACGCGTATA	7.58	5.96	2.29	4.93	1.41	6.1	6.73	6.17	3.27	5.21
ATATGTAGGTTAAGGGTCACTCAGGTTGGTTCGC	4.78	4.46	1.96	4.27	1.2	6.85	11.8	10.2	10.8	11.2
TCTAGTAGATCAGCAGGTTAAGAAAGCTGGCCAA	0.258	0.127	-0.552	0.373	-0.762	0.734	-0.257	1.37	2.66	2.06
TATCCAGGGTCAAAGGCCAGAGTACGAATGTCGA	7.03	5.91	2.02	5.03	2.02	6.22	7.96	7.53	5.26	6.94
TCATATAGGTAATACCGGTGAAAGTCGGCATCTA	0.519	0.637	0.169	0.726	0.0983	1.44	0.698	2.2	4.02	3.31
TAGCCTAGGTCAGATCGGGCCAGTAGACGCTATA	2.39	0.985	-0.414	0.183	-0.713	1.45	0.406	0.586	-0.637	0.224
ATATGTAGGTTAGCCGGGGTCATTCAGACTAGGC	5.13	5.67	3.14	4.72	0.687	5.6	6.59	5.96	3.47	5.29
ATATCTAGGTAACAAGTTCAGTGAAAGAGAGGAC	0.903	1.07	0.574	0.857	0.917	3.32	5.22	4.43	2.41	4.16
CGAACTAGGTGAGAACAGGACAGTGAAGGATGAT	-0.071	-0.292	-0.107	-0.534	-0.796	1.57	2.76	2.11	0.836	1.12
ATTCCAAGGTGATCGTGAGGTCGTTGATACTAAC	2.16	1.56	0.734	1.23	0.167	1.52	0.194	0.382	0.172	0.122
